Experimental findings from PubChem BioAssay (NCATS) are described below.

Records with an inconclusive call do not appear. A number with no mark means an inactive call. Calls of active or inactive are those of the source. The call rests on the fitted dose curve; in most records, active means well fitted cell-killing curve with a large enough effect; inconclusive means small, poorly fitted or top-dose-only effect; inactive means flat fitted curve, though single readings scatter.
Potency means the concentration at half of the fitted maximal effect.

The test is described as follows: qHTS of pediatric cancer cell lines to identify multiple opportunities for drug repurposing: Primary screen for U-2 OS cells (AID 1347096). Further: nearly all actives have a fitted effect of over 50% in size. Particulars: U-2 OS viability, CellTiter-Glo luminescence, 48 h; series mostly up to 46 µM; activity change, negative = cytotoxic: at the top concentration. The source says:
Drug repurposing or repositioning has been offered as a strategy for drug development in oncology programs. This approach has special potential for childhood cancers and other rare or orphan diseases, where the expected return on new drug development has been a disincentive to pharmaceuticals.
In this project we exploit the poly-pharmacology of drugs to discover new indications via phenotypic screening of a panel of 19 well-characterized cell lines derived from solid tumors seen in children and adolescents. The goal is to identify approved drugs with previously unrecognized anticancer properties that has the potential to reveal new mechanisms and biological processes involved in carcinogenesis or drug resistance. We employed a titration-based paradigm (quantitative high-throughput screening or qHTS), where all compounds were tested at multiple concentrations for their effect on cell viability. Concentration-response curves (CRCs) were derived directly from the primary screen, and both potency and efficacy values were used to identify compounds with robust bioactivity profiles. We screened the NIH Chemical Genomics Center (NCGC) Pharmaceutical Collection (NPC) and Mechanism Interrogation Plate (MIPE) small molecule collections of approved and investigational compounds against these cell lines; and measured metabolically active cells after 48 hours of compound treatment as a proxy for cell viability.
Assay Submitter: Nathalia J. Martinez, National Center for Advancing Translational Sciences, National Institutes of Health, Rockville, MD, USA; email: natalia.martinez@nih.gov
[1] Shen, M et al. Quantitative high-throughput phenotypic screening of pediatric cancer cell lines identifies multiple opportunities for drug repurposing. Oncotarget 2017 Dec 19;9(4):4758-4772. PMID 29435139.
The cells were obtained from University of North Carolina (UNC), Pediatric Preclinical Testing Program (PPT), and Coriell Institute (CI).
qHTS cell viability assay:
Cells were assayed in growth media at a density of 500-1,000 cells/well. Five microliters of cells were dispensed into 1,536-well, white, solid-bottom, TC-treated plates (Greiner Bio One) using a multidrop dispenser and incubated at 37 degrees C, 5% CO2, under a humidified atmosphere for 5 hours. Twenty-three nanoliters of compounds and controls (neutral control DMSO or positive control bortezomib at final concentration of 2.3 µM) were subsequently transferred by Kalypsys pintool. For primary screens, the MIPE collection was tested at 11-point dilutions (final concentrations range from 0.78 nM to 46 µM) and the NPC collection at 8-point dilutions (final concentrations range from 0.59 nM to 46 µM). Compounds tested in follow-up screens were assayed at 11-point dilutions. Cells were incubated for 48 hours, followed by addition of 3 µL of CellTiter-Glo (Promega). After a 15 min incubation at room temperature, samples were analyzed for luminescence intensity using a ViewLux High-throughput CCD imager equipped with clear filters.
On the technique in general: In qHTS, concentration-response curves come from the screen itself.
`CN(C)S(=O)(=O)c1ccc2c(c1)C(=Cc1cc3c([nH]1)CCCC3)C(=O)N2`: the “activity change, negative = cytotoxic” value was -4.21%.

Regarding `COc1cccc(OC)c1-c1cc(C(=O)NC2(C(=O)O)C3CC4CC(C3)CC2C4)nn1-c1ccnc2cc(Cl)ccc12` (stereo not given), the “activity change, negative = cytotoxic” value is 8.06%.

For `O=C(CO)N1CCC(c2[nH]nc(-c3ccc(Cl)cc3)c2-c2ccncn2)CC1`, the “activity change, negative = cytotoxic” value was -0.621%.

On to `O=C(c1ccc(C(=O)N2CCC(N3CCCC3)CC2)c(Nc2ccccc2)c1)N1CCC(N2CCCC2)CC1`, for which the “activity change, negative = cytotoxic” value was 16.3%.

Consider `c1ccc(-c2oc3ncnc(NC[C@@H]4CCCO4)c3c2-c2ccccc2)cc1`, for which the “activity change, negative = cytotoxic” value was 13.9%.

For `COc1cc(N2CCN(C)CC2)ccc1Nc1nc(N)c(C(=O)c2c(Cl)cccc2Cl)s1`, the “activity change, negative = cytotoxic” value is 1.57%.

In the case of `C=CC[N+]1([C@H]2C[C@H]3[C@@H]4CC[C@H]5C[C@H](O)[C@@H](N6CCOCC6)C[C@]5(C)[C@@H]4CC[C@]3(C)[C@H]2OC(C)=O)CCCC1`, the “activity change, negative = cytotoxic” value was 5.67%.

For `CC[C@H](NC(=O)[C@H](C)NC)C(=O)N1C[C@@H](O)C[C@H]1Cc1c(-c2[nH]c3cc(F)ccc3c2C[C@H]2C[C@H](O)CN2C(=O)[C@H](CC)NC(=O)[C@H](C)NC)[nH]c2cc(F)ccc12`, the “activity change, negative = cytotoxic” value was -0.414%.

For the molecule `C[C@@H]1O[C@@H](O[C@H]2CC[C@@]3(C)[C@H](CC[C@@H]4[C@H]3C[C@@H](O)[C@]3(C)[C@@H](C5=CC(=O)OC5)CC[C@]43O)C2)C[C@H](O)[C@@H]1O[C@H]1C[C@H](O)[C@H](O[C@H]2C[C@H](O)[C@@H](O)[C@@H](C)O2)[C@H](C)O1` (stereo in doubt), the Potency was 0.34 µM (active).

`O=c1[nH]nc(OCCCc2ccc(Cl)cc2)c(NCc2cccnc2)c1Br`: the Potency was 23.5 µM (active).

Take `CC(C)c1onc(-c2c(Cl)cccc2Cl)c1COc1ccc(C=Cc2cccc(C(=O)O)c2)c(Cl)c1`: the “activity change, negative = cytotoxic” value is 17.9%.

Consider `O=C1CN2Cc3c(ccc(Cl)c3Cl)N=C2N1`, for which the “activity change, negative = cytotoxic” value is 19.1%.

As for `Clc1ccc(C2(c3ccc(-c4cn[nH]c4)cc3)CCNCC2)cc1`, the “activity change, negative = cytotoxic” value is -16.1%.

Take `CCOC(=O)c1c(CSc2ccccc2)n(C)c2cc(Br)c(O)c(CN(C)C)c12`: the “activity change, negative = cytotoxic” value was -19.6%.

For `CC(C)CNc1ccnc(NCc2csc(-c3ccccc3)n2)n1`, the “activity change, negative = cytotoxic” value is -19.7%.

With `CN(C)CCOc1ccc(C(=C(CCCl)c2ccccc2)c2ccccc2)cc1`, the “activity change, negative = cytotoxic” value is -0.248%.

For `Cc1cc(OCCCS(C)(=O)=O)cc(C)c1-c1cccc(COc2ccc3c(c2)OC[C@H]3CC(=O)O)c1`, the “activity change, negative = cytotoxic” value is -3.29%.

On to `COc1cc2nccc(Oc3ccc(NC(=O)Nc4cc(C)on4)c(Cl)c3)c2cc1OC`, for which the Potency was 18.7 µM (active).

`CC1=C(C(=O)Nc2cc3cn[nH]c3cc2F)C(c2ccc(C(F)(F)F)cc2)CC(=O)N1` (stereo not given): the “activity change, negative = cytotoxic” value is 5.47%.

As to `COc1ccc2c(c1)CC[C@H]1[C@@H]2CC[C@]2(C)[C@@H](NCCCCCCN3C(=O)C=CC3=O)CC[C@H]12`, the “activity change, negative = cytotoxic” value was 14.2%.

As for `O=C(NCCCCN1CCOCC1)c1cc2ccccc2o1`, the “activity change, negative = cytotoxic” value was 11.2%.

For `NS(=O)(=O)c1cc(Cl)c(Cl)c(S(N)(=O)=O)c1`, the “activity change, negative = cytotoxic” value is 8.23%.

As for `COc1ccc(CCN(C)CCCOc2ccc(S(=O)(=O)c3[nH]c4ccccc4c3C(C)C)cc2)cc1OC`, the “activity change, negative = cytotoxic” value was 6.41%.

Consider `Cc1nc(C(=O)NCC(=O)O)c(O)c2ccc(Oc3ccccc3)cc12`, for which the “activity change, negative = cytotoxic” value is 7.13%.

Turning to `COc1cc(F)c(C(C)C)cc1-c1ccc(C(F)(F)F)cc1CN1C(=O)O[C@H](c2cc(C(F)(F)F)cc(C(F)(F)F)c2)[C@@H]1C`, the “activity change, negative = cytotoxic” value is -5.94%.

In the case of `C[C@@H](O[C@H]1OCCN(Cc2n[nH]c(=O)[nH]2)[C@@H]1c1ccc(F)cc1)c1cc(C(F)(F)F)cc(C(F)(F)F)c1`, the “activity change, negative = cytotoxic” value was 0.363%.

Turning to `O=C(c1ccc(C=Cc2n[nH]c3ccccc23)cc1)N1CCNCC1`, the “activity change, negative = cytotoxic” value is -2.03%.

On to `NC(=O)c1noc([C@H](CCCC2CCCCC2)CC(=O)NO)n1`, for which the “activity change, negative = cytotoxic” value was 14.3%.

On to `CCCCC(C=O)NC(=O)C(CC(C)C)NC(=O)OCc1ccccc1` (stereo not given), for which the “activity change, negative = cytotoxic” value is -5.33%.

Consider `CC[C@H]1OC(=O)[C@H](C)[C@@H](O[C@H]2C[C@@](C)(OC)[C@@H](O)[C@H](C)O2)[C@H](C)[C@@H](O[C@@H]2O[C@H](C)C[C@H](N(C)C)[C@H]2O)[C@](C)(O)C[C@H](C)C(=NOCOCCOC)[C@H](C)[C@@H](O)[C@]1(C)O`, for which the “activity change, negative = cytotoxic” value is -5.2%.

Consider `COc1ccc2c(c1)c(C1=C(c3c[nH]c4ccccc34)C(=O)NC1=O)cn2CCCN(C)C`, for which the “activity change, negative = cytotoxic” value is -8.36%.

Turning to `Nc1ncnc2c1ncn2[C@@H]1O[C@H](CO)[C@@H](O)[C@@H]1O`, the Potency is 14.8 µM (active).

Take `O=C(Nc1cccc(Cl)c1)Nc1ncc(CCNc2ncnc3ccsc23)s1`: the “activity change, negative = cytotoxic” value was 16.6%.

For `COc1ccc(C=CC(=O)Nc2ccccc2C(=O)O)cc1OC`, the “activity change, negative = cytotoxic” value was 2%.

Turning to `Cc1cc2nc3c(=O)[nH]c(=O)nc-3n(CC(O)C(O)C(O)CO)c2cc1C` (stereo not given), the “activity change, negative = cytotoxic” value was 6.64%.

In the case of `CC[C@H](C)C(=O)O[C@H]1C[C@H](O)C=C2C=C[C@H](C)[C@H](CC[C@@H](O)C[C@@H](O)CC(=O)O)[C@H]21`, the “activity change, negative = cytotoxic” value is -5.74%.

Turning to `CC(C)(C)c1[nH]cnc1C=c1[nH]c(=O)c(=Cc2ccccc2)[nH]c1=O`, the Potency was 42.9 µM (active).

On to `O=c1cc(-c2ccc(O)c(O)c2)oc2cc(O)cc(O)c12`, for which the “activity change, negative = cytotoxic” value was 15.3%.

On to `CN[C@H]1[C@@H](O[C@@H]2[C@H](O[C@@H]3[C@@H](O)[C@@H](O)[C@@H](N=C(N)N)[C@@H](O)[C@@H]3N=C(N)N)O[C@H](C)[C@@]2(O)C=O)O[C@@H](CO)[C@@H](O)[C@H]1O`, for which the activity change, negative = cytotoxic is 13% [at 9.22 µM].

`O=C1Nc2ccc(I)cc2C1=Cc1cc(Br)c(O)c(Br)c1`: the “activity change, negative = cytotoxic” value was 11.7%.
